Source: PubChem BioAssay AID2629 (Broad Institute, 2010)
In all, about 320,000 compounds went through this assay and about 1,900 (0.59%) were called active. This excerpt belongs to a sample that is enriched for actives. A number with no mark means an inactive call. No stated cut-off is given here; in the data, active means inhibition mostly above about 10% (no sharp cut-off); inactive means mostly below about 6.7%.

These molecules were tested against Protein LANA1 (Human herpesvirus 8 type P (isolate GK18)) (UniProt Q9QR71) (assay: blockers of LANA interaction with H2A/H2B – biochemical, FP readout, HTS, primary screen (AID 2629)). Conditions: cell-free LANA-H2A/H2B peptide, fluorescence polarization, active compounds read high, concentration not given here.
Sequence of Protein LANA1 (Human herpesvirus 8 type P (isolate GK18)) (Q9QR71 whole entry, looked up): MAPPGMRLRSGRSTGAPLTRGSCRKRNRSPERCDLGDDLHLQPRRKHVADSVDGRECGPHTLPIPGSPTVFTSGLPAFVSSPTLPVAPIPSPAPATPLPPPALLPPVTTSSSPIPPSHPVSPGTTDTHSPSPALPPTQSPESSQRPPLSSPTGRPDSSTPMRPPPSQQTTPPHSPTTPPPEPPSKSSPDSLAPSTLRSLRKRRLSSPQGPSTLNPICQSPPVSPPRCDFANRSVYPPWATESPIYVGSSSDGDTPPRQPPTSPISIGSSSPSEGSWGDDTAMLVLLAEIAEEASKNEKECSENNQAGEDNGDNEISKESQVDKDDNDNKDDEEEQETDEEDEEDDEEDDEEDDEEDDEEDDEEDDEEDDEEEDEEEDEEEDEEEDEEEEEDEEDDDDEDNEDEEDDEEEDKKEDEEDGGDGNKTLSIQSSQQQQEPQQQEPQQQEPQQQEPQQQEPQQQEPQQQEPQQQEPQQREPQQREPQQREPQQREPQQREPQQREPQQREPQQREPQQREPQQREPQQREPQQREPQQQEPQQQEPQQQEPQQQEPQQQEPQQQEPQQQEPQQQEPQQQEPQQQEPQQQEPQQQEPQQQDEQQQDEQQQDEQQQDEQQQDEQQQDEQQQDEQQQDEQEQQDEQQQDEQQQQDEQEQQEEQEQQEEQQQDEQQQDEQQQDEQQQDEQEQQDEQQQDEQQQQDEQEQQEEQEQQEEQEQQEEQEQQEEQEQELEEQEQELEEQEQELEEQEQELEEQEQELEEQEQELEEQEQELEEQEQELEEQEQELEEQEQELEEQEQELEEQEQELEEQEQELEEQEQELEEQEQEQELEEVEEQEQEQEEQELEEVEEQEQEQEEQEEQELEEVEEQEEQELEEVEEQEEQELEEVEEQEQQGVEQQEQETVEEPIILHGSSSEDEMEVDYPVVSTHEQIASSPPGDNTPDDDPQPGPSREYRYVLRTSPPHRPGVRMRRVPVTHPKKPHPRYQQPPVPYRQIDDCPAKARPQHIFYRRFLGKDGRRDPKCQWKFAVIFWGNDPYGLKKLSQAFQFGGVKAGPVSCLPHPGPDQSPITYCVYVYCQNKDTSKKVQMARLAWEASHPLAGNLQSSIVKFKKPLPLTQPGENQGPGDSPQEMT

| Compound | inhibition |
| --- | --- |
| COc1ccc(NC(=O)CCCN2C(=O)C(c3ccccc3)Oc3cccnc32)cc1 (centres undefined) | 12.5% (active) |
| COc1ccc(C(=O)NC2CC2)cc1OC1CCN(C/C=C/c2ccccc2)CC1 | 5.63% |
| OC1CSc2nc3ccccc3n2C1 (centres undefined) | 0.181% |
| C=CCN(C(=O)Cn1ncc2c1-c1cc(C)ccc1OC2)c1ccccc1 | -5.38% |
| COC(=O)[C@H](Cc1ccccc1)NC(=O)[C@@H]1C[C@H]1[C@@H](NC(=O)OCc1ccccc1)c1ccccc1 | 14.2% (active) |
| CCN1C(=O)[C@H]2[C@@H](c3ccc(C)cc3)N3C(=O)N(c4cccc(Br)c4)C(=O)[C@@]3(CC)[C@H]2C1=O | -2.34% |
| Cc1ccc(S(=O)(=O)N(CC(O)CN2CCCCC2)c2cccc([N+](=O)[O-])c2)cc1 (centres undefined) | 7.02% |
| O=C(Cc1ccccc1Cl)N1CCOCC1 | -0.189% |
| COc1ccc(F)cc1C(=O)C1CCCN(C(=O)CCc2ccccn2)C1 (centres undefined) | -0.521% |
| Cn1c(=O)[nH]c(=O)c2c1nc(NCCCn1ccnc1)n2Cc1cccc(Br)c1 | 17.2% (active) |
| COc1ccccc1NC(=O)C1CCCN1S(=O)(=O)c1ccc(Cl)cc1 (centres undefined) | -0.219% |
| CCOc1ccc2nc(N(CCCN(C)C)C(=O)c3ccc(C(=O)c4ccccc4)cc3)sc2c1 | 2.47% |
| O=S(=O)(Nc1ccccc1N1CCOCC1)c1ccc(Cl)s1 | 4.05% |
| CCn1c(=O)c2ccccc2n(CC(=O)N2CCCc3ccccc32)c1=O | 0.719% |
| CS(=O)(=O)N1CCN(CC(=O)NC2CCCC2)CC1 | 3.66% |
| CC(=O)NCC(=O)N1CCCC(C(=O)c2ccc3c4c(cccc24)CC3)C1 (centres undefined) | -1.06% |
| COc1ccc(C(=O)NC2CC2)cc1OC1CCN(Cc2ccc(SC)cc2)CC1 | 12.2% (active) |
| CCN1C(=O)C(=O)N(CC(=O)Nc2cc(C)ccc2C)C1=O | 65.4% (active) |
| CCOC(=O)Cn1c(-c2cccnc2Cl)nc2ccccc21 | 6.09% |
| CCC(C)c1ccc(NC(=S)NCc2ccccn2)cc1 (centres undefined) | -1.48% |
| COc1ccc(CNC(=O)C2CCC(CNc3c(N4CCOCC4)c(=O)c3=O)CC2)cc1 (centres undefined) | -0.686% |
| C=CCC[C@@H](Cc1ccc(F)cc1)C(=O)OC[C@@H](C)NC(=O)[C@H](CC=C)CC(=O)N(CCO)Cc1ccccc1 | -1.37% |
| CC(C)c1ccc(Nc2nnc(SCC(=O)c3nnc(-c4ccccc4)o3)s2)cc1 | -16.3% |
| Cc1ccccc1-n1nc(C)c2cc(C(=O)NC3CC3)sc21 | 0.464% |
